Laboratory results taken from the supplement of paper PMC10849652.
The full data set covers some 7,900 targets. This sample favours those with a hit. About 0.6% of all pairs of compound and target were hits.

Columns and labels:
Test in all cases: log2 fold change, soluble protein after heating vs DMSO (PISA); higher = thermal stabilisation; K562 cells, 10 uM, 30 min; active = over 0.2 and 3.5 SD of the protein, either way, in both replicates (recomputed)
saracatinib = compound: CN1CCN(CCOc2cc(OC3CCOCC3)c3c(Nc4c(Cl)ccc5c4OCO5)ncnc3c2)CC1 [saracatinib]
Outline: (§1)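 Aliquots of K562 cells (2×10^6 cells/mL) treated with 10 μM compound for 30 min were heated for 3 min over 48°C-58°C. After pooling and extraction in PBS with 0.5% NP-40 at 4°C, soluble protein from a 21,000xg, 90 min spin was quantified by TMTpro 16plex LC-MS/MS with channel sums equalised. Thermal stability is expressed against control samples, from duplicates, as a log2 fold change.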

sotrastaurin = compound: CN1CCN(c2nc(C3=C(c4c[nH]c5ccccc45)C(=O)NC3=O)c3ccccc3n2)CC1 [sotrastaurin]
Outline: as §1

alvocidib = compound: CN1CC[C@H](c2c(O)cc(O)c3c(=O)cc(-c4ccccc4Cl)oc23)[C@H](O)C1 [alvocidib]
Outline: as §1

Tubastatin A = compound: CN1CCc2c(c3ccccc3n2Cc2ccc(C(=O)NO)cc2)C1 [Tubastatin A]
Outline: as §1

[1] = compound: CNC(=O)C1=CC=CC=C1NC2=NC(=NC=C2Cl)NC3=C(C=C(C=C3)N4CCOCC4)OC
Outline: as §1

defactinib = compound: CNC(=O)c1ccc(Nc2ncc(C(F)(F)F)c(NCc3nccnc3N(C)S(C)(=O)=O)n2)cc1 [defactinib]
Outline: as §1

rucaparib = compound: CNCc1ccc(-c2[nH]c3cc(F)cc4c3c2CCNC4=O)cc1 [rucaparib]
Outline: as §1

[2] = compound: CNc1nc(-c2ccc3c(N)n[nH]c3c2)cc(N2C[C@@H](C(=O)NC3CCCCC3)CC[C@H]2C)n1
Outline: as §1

encorafenib = compound: COC(=O)N[C@@H](C)CNc1nccc(-c2cn(C(C)C)nc2-c2cc(Cl)cc(NS(C)(=O)=O)c2F)n1 [encorafenib]
Outline: as §1

[3] = compound: COC(=O)[C@H](CCSC)NC(=O)C1=C(C=C(C=C1)NC[C@H](CS)N)C2=CC=CC=C2
Outline: as §1

Measured: log2 fold change

RGS10 (UniProt O43665)
inactive: saracatinib 0.033 | sotrastaurin -0.023 | alvocidib -0.042 | Tubastatin A 0.049 | [1] 0.014 | defactinib -0.11 | rucaparib 0.038 | [2] 0 | encorafenib -0.001 | [3] -0.002

ROCK1 (UniProt Q13464)
inactive: saracatinib -0.006 | sotrastaurin -0.056 | alvocidib -0.052 | Tubastatin A -0.009 | [1] -0.016 | defactinib -0.023 | rucaparib 0.021 | [2] 0.122 | encorafenib 0.031 | [3] -0.015

RDH11 (UniProt Q8TC12)
Sequence of UniProt Q8TC12 (Q8TC12 whole entry, looked up): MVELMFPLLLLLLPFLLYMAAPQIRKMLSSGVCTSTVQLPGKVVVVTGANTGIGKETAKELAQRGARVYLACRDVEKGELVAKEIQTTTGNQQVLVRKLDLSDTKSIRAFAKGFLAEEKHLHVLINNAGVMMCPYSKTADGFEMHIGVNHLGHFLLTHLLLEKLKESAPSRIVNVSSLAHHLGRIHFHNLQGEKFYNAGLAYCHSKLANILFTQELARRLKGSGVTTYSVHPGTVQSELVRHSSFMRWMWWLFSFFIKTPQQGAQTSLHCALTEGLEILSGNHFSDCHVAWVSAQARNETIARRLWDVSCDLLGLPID
inactive: saracatinib -0.121 | sotrastaurin -0.019 | alvocidib -0.028 | Tubastatin A 0.003 | [1] 0.136 | defactinib 0.001 | rucaparib 0.113 | [2] 0.019 | encorafenib 0.094 | [3] -0.086

SEPTIN5 (UniProt G3XAH0)
inactive: saracatinib 0.045 | sotrastaurin 0.023 | alvocidib -0.033 | Tubastatin A -0.038 | [1] 0.042 | defactinib -0.023 | [2] 0.032 | [3] 0.028

RDH13 (UniProt Q8NBN7)
Sequence of UniProt Q8NBN7 (Q8NBN7 whole entry, looked up): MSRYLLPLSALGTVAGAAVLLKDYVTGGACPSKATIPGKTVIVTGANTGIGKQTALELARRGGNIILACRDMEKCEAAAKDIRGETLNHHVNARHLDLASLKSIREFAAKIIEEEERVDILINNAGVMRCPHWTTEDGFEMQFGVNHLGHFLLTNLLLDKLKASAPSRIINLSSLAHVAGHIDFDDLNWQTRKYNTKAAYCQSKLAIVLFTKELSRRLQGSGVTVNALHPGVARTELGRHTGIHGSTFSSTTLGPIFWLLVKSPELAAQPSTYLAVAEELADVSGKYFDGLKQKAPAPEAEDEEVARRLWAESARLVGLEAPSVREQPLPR
inactive: saracatinib -0.084 | sotrastaurin 0.027 | alvocidib -0.097 | Tubastatin A -0.063 | [1] -0.062 | defactinib -0.043 | rucaparib 0.029 | [2] 0.016 | encorafenib 0.014 | [3] -0.016

SHROOM2 (UniProt Q13796)
inactive: saracatinib -0.118 | sotrastaurin 0.128 | alvocidib 0.071 | Tubastatin A 0.283 | [1] -0.29 | defactinib 0.059 | rucaparib -0.049 | [2] 0.08 | encorafenib -0.136 | [3] 0.1

SLC19A1 (UniProt P41440)
Sequence of UniProt P41440 (P41440 whole entry, looked up): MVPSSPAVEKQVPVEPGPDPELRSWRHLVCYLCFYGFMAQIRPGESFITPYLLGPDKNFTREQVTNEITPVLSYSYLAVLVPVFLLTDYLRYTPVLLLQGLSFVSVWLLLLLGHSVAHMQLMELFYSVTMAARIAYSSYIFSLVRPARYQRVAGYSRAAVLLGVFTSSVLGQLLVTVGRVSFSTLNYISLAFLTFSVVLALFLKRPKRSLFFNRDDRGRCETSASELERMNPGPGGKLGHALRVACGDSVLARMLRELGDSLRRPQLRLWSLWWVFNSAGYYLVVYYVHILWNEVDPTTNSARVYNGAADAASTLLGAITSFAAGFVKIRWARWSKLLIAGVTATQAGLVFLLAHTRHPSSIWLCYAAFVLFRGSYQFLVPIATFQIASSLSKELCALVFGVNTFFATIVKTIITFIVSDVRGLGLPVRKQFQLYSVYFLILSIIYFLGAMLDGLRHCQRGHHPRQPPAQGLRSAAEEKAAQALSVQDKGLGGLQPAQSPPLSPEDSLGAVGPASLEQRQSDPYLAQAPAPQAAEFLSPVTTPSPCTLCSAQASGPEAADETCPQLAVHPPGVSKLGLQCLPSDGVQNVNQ
inactive: saracatinib 0.012 | sotrastaurin -0.173 | alvocidib 0.06 | Tubastatin A -0.021 | [1] -0.035 | defactinib -0.061 | rucaparib -0.179 | [2] -0.048 | encorafenib 0.041 | [3] -0.003

RBM12 (UniProt Q9NTZ6)
inactive: saracatinib -0.04 | sotrastaurin -0.12 | alvocidib -0.191 | Tubastatin A 0.074 | [1] 0.008 | defactinib -0.27 | rucaparib -0.109 | [2] -0.02 | encorafenib 0.061 | [3] -0.052

SERINC3 (UniProt Q13530)
inactive: saracatinib 0.002 | sotrastaurin 0.119 | alvocidib 0.134 | Tubastatin A -0.06 | [1] -0.043 | defactinib -0.016 | rucaparib 0.006 | [2] -0.216 | encorafenib -0.017 | [3] -0.065

SEC31A (UniProt O94979)
Sequence of UniProt O94979 (O94979 whole entry, looked up): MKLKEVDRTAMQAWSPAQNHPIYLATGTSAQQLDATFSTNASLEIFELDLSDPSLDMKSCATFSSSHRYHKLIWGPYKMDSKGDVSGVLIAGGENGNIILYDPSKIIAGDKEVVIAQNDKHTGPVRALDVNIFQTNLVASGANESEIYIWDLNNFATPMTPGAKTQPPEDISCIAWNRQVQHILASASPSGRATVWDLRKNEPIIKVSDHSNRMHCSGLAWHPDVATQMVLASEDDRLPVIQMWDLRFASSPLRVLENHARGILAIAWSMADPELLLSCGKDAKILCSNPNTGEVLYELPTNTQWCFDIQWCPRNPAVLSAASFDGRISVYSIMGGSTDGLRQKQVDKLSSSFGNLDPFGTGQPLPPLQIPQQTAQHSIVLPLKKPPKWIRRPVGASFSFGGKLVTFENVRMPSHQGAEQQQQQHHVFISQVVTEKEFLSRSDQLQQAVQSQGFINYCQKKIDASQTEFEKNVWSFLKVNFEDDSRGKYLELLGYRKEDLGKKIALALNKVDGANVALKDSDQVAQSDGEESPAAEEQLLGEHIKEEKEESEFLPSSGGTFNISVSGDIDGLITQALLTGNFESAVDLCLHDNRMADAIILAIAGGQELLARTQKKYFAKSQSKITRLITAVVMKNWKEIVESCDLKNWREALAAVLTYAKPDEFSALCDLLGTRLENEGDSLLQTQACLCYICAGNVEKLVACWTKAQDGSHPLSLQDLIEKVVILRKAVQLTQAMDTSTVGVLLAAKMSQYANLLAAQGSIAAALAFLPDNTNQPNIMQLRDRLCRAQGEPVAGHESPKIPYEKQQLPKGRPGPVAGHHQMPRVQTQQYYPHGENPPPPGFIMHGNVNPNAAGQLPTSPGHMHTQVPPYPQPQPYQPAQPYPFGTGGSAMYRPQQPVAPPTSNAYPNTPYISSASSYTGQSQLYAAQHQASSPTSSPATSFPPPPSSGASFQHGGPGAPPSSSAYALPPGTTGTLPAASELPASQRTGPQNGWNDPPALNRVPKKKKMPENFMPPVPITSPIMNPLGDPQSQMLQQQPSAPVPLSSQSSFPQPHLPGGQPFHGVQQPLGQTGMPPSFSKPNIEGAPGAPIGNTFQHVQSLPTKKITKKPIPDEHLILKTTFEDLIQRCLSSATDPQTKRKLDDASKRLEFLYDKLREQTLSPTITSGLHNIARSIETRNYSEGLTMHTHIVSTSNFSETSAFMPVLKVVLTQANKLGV
inactive: saracatinib -0.086 | sotrastaurin -0.084 | alvocidib -0.006 | Tubastatin A 0.019 | [1] 0.043 | defactinib -0.036 | rucaparib 0.002 | [2] -0.015 | encorafenib 0.062 | [3] -0.03

RUFY3 isoform 3 (UniProt Q7L099)
inactive: saracatinib -0.054 | sotrastaurin -0.036 | alvocidib -0.133 | Tubastatin A 0 | [1] -0.029 | defactinib -0.028 | rucaparib 0.105 | [2] -0.255 | encorafenib -0.017 | [3] -0.059

RAP2C (UniProt Q9Y3L5)
inactive: saracatinib 0.04 | sotrastaurin 0.026 | alvocidib -0.009 | Tubastatin A -0.014 | [1] -0.058 | defactinib -0.044 | rucaparib -0.003 | [2] -0.054 | encorafenib -0.041 | [3] 0.01

RHOXF2 (UniProt Q9BQY4)
inactive: saracatinib 0.015 | sotrastaurin -0.002 | alvocidib 0.011 | Tubastatin A 0.042 | [1] -0.021 | defactinib 0.008 | rucaparib 0.09 | [2] -0.074 | encorafenib -0.018 | [3] 0.066

ROMO1 (UniProt P60602)
Sequence of UniProt P60602 (P60602 whole entry, looked up): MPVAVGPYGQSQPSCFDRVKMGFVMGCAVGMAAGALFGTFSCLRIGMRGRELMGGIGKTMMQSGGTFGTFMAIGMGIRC
inactive: saracatinib 0.022 | sotrastaurin -0.091 | alvocidib 0.023 | Tubastatin A 0.048 | [1] 0.013 | rucaparib -0.038 | [2] -0.012 | encorafenib 0.026

RRS1 (UniProt Q15050)
inactive: saracatinib -0.079 | sotrastaurin -0.001 | alvocidib 0.302 | Tubastatin A 0.071 | [1] 0.009 | defactinib 0.688 | rucaparib 0.488 | [2] 0.109 | encorafenib 0.166 | [3] 0.047

SGPL1 (UniProt O95470)
Sequence of UniProt O95470 (O95470 whole entry, looked up): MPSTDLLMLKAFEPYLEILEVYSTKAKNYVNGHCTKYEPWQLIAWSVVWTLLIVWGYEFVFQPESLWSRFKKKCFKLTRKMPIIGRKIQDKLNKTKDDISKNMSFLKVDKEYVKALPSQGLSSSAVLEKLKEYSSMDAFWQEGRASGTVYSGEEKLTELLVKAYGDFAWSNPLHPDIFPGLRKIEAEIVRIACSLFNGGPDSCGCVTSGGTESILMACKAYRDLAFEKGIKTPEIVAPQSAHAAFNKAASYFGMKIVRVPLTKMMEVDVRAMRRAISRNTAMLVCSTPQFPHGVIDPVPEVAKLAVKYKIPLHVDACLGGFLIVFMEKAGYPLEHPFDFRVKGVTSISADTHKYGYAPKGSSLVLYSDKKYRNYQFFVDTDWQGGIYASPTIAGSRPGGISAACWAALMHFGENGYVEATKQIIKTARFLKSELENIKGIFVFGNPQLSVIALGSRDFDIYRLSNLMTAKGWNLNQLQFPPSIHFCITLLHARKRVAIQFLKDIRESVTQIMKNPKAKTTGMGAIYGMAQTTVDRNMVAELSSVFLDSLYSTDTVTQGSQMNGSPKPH
inactive: saracatinib -0.014 | sotrastaurin 0.03 | alvocidib 0.04 | Tubastatin A -0.031 | [1] 0.064 | defactinib 0.012 | rucaparib 0.1 | [2] 0.015 | encorafenib 0.08 | [3] -0.157

SAMD4B (UniProt Q5PRF9)
inactive: saracatinib -0.349 | sotrastaurin -0.036 | alvocidib -0.059 | Tubastatin A 0.167 | [1] -0.132 | [2] 0.096

RAB9A (UniProt P51151)
inactive: saracatinib 0.015 | sotrastaurin 0.02 | alvocidib -0.04 | Tubastatin A -0.018 | [1] -0.054 | defactinib 0 | rucaparib -0.017 | [2] -0.02 | encorafenib -0.012 | [3] -0.013

RPS2 (UniProt P15880)
inactive: saracatinib -0.058 | sotrastaurin 0 | alvocidib 0.25 | Tubastatin A 0.059 | [1] 0.064 | defactinib 0.261 | rucaparib 0.153 | [2] 0.081 | encorafenib 0.07 | [3] 0.042

RPS3A (UniProt D6R9B6)
inactive: saracatinib -0.125 | sotrastaurin 0.202 | Tubastatin A 0.051 | [2] -0.086

RICTOR isoform 3 (UniProt Q6R327)
active: sotrastaurin 0.708
inactive: saracatinib 0.087 | Tubastatin A 0.092 | [1] 0.114 | rucaparib -0.128 | [2] 0.154 | encorafenib 0.068

SCYL3 isoform 2 (UniProt Q8IZE3)
Sequence of UniProt Q8IZE3 (Q8IZE3 whole entry, looked up): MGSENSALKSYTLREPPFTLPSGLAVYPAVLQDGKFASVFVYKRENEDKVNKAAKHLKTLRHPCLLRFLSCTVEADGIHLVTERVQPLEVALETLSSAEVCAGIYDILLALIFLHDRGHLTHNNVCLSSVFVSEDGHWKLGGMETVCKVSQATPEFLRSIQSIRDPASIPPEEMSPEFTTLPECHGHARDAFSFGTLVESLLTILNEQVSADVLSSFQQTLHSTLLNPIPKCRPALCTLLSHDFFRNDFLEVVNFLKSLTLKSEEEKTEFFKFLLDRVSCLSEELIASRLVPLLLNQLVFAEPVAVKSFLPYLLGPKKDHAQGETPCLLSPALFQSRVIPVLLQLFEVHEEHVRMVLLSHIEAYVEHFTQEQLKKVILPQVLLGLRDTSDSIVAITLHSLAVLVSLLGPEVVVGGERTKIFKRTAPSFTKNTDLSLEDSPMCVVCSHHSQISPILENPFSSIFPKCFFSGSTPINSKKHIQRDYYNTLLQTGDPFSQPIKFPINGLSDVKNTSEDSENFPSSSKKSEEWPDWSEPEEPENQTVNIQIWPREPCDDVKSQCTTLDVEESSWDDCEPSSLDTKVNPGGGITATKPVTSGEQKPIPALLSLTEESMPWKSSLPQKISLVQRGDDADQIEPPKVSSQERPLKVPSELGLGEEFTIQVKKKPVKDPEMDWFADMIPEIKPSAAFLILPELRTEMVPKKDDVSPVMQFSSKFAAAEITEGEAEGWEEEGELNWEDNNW
inactive: saracatinib 0.014 | alvocidib 0.142 | Tubastatin A -0.063 | [1] -0.042 | defactinib -0.014 | rucaparib 0.06 | [2] -0.009 | encorafenib 0.021 | [3] -0.025

RBM6 (UniProt P78332)
inactive: saracatinib -0.032 | sotrastaurin -0.077 | alvocidib -0.073 | Tubastatin A -0.077 | [2] 0.247

RNF185 (UniProt Q96GF1)
inactive: alvocidib -0.003 | Tubastatin A 0.011 | [1] 0.001 | defactinib -0.023 | rucaparib 0.006 | encorafenib -0.094 | [3] 0.125

RBMY1E (UniProt A6NEQ0)
inactive: alvocidib -0.015 | Tubastatin A 0.016 | [1] -0.049 | rucaparib -0.055 | encorafenib 0.182

SERINC1 (UniProt Q9NRX5)
Sequence of UniProt Q9NRX5 (Q9NRX5 whole entry, looked up): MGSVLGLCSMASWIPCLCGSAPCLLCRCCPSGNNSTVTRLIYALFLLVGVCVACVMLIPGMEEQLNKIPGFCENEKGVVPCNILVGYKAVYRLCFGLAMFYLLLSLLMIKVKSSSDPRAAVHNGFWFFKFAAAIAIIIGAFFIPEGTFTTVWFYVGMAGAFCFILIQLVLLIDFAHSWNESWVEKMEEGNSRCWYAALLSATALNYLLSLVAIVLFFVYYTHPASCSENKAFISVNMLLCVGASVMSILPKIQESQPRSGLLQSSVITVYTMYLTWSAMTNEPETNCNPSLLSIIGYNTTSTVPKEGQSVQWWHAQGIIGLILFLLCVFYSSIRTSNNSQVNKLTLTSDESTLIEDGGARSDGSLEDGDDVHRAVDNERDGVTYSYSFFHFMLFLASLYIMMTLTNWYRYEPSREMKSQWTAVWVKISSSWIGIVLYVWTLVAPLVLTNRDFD
inactive: saracatinib 0.093 | sotrastaurin -0.053 | Tubastatin A -0.128 | [1] -0.008 | defactinib 0.031 | rucaparib -0.095 | [2] -0.088 | encorafenib -0.062 | [3] 0.055

RPAIN isoform 8 (UniProt Q86UA6)
Sequence of UniProt Q86UA6 (Q86UA6 whole entry, looked up): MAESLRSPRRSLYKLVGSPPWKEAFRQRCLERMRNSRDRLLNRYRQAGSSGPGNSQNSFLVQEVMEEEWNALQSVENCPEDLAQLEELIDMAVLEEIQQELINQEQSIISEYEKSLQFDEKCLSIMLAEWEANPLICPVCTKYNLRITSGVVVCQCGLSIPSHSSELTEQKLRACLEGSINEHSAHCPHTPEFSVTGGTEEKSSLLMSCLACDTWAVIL
inactive: saracatinib -0.036 | sotrastaurin -0.09 | alvocidib -0.036 | Tubastatin A -0.016 | defactinib -0.231 | [2] -0.082 | [3] 0.094

SDCBP isoform 2 (UniProt O00560)
Sequence of UniProt O00560 (O00560 whole entry, looked up): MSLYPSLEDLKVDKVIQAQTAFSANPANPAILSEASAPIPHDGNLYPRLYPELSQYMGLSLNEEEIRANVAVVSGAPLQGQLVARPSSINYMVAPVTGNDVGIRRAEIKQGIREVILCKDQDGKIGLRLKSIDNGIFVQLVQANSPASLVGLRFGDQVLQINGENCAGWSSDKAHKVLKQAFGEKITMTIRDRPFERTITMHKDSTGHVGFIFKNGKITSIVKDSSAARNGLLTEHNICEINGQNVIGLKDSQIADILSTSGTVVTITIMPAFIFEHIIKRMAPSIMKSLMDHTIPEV
active: [2] -0.756
inactive: saracatinib -0.175 | sotrastaurin 0.042 | Tubastatin A -0.301 | [1] 0.115 | rucaparib -0.036 | encorafenib 0.032

RBBP6 (UniProt Q7Z6E9)
inactive: sotrastaurin 0.11 | alvocidib -0.17 | Tubastatin A 0.074 | [1] -0.006 | defactinib -0.056 | rucaparib 0.067 | encorafenib 0.055 | [3] 0.04

RBM26 isoform 3 (UniProt Q5T8P6)
inactive: sotrastaurin -0.052

RNF41 (UniProt Q9H4P4)
inactive: rucaparib -0.087 | encorafenib -0.016

RPS6KA5 (UniProt O75582)
inactive: [1] 0.083 | rucaparib 0.135 | encorafenib 0.148

RBM48 isoform 2 (UniProt Q5RL73)
inactive: sotrastaurin -0.001 | alvocidib -0.011 | Tubastatin A 0.016 | [1] -0.065
